This is part of a sample that, as a whole, favours compounds with a hit. Of some 83,000 tested, about 20% had one in any assay.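 Compound tested at a single concentration for 48 hours in 96-well plates; a percent growth value below 10 was scored as active.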 Calls of active or inactive are those of the source.
Experiments:
Experiment in all cases: NCI-60 one-dose screen, 48 h (100 = growth as untreated, 0 = no growth, -100 = all killed)
Details in all cases: 10 µM unless noted
SK-MEL-2 melanoma = test system: SK-MEL-2 melanoma
EKVX NSCLC = test system: EKVX NSCLC
SN12C renal = test system: SN12C renal
UO-31 renal = test system: UO-31 renal
TK-10 renal = test system: TK-10 renal
ACHN renal = test system: ACHN renal
CAKI-1 renal = test system: CAKI-1 renal
CCRF-CEM leukemia = test system: CCRF-CEM leukemia
MOLT-4 leukemia = test system: MOLT-4 leukemia
A498 renal = test system: A498 renal

Measured: growth

COc1cc2c(c(OC)c1OC)C(=O)/C(=C/c1cc(C)c(O)c(C)c1)S2
inactive: SK-MEL-2 melanoma 43.6% | EKVX NSCLC 43.9% | SN12C renal 45.6% | UO-31 renal 33% | TK-10 renal 59.2% | ACHN renal 45.8% | CAKI-1 renal 26.3% | CCRF-CEM leukemia 25% | MOLT-4 leukemia 33.9%

CC(C)CCC[C@@H](C)[C@H]1CCC2C3=CCC4C(=O)C=CC(=O)C4C3CC[C@@]21C (stereo partly specified)
inactive: SN12C renal 20.1% | MOLT-4 leukemia 10.4%
active: SK-MEL-2 melanoma -16.4% | EKVX NSCLC -10% | UO-31 renal -67.9% | TK-10 renal -36.6% | ACHN renal 4.54% | CAKI-1 renal -56.3% | A498 renal -6.21%

N=c1ccn2c(n1)OC1C(O)C(CO)OC12 (stereo unspecified)
inactive: SK-MEL-2 melanoma 46.5% | EKVX NSCLC 85.5% | SN12C renal 34.9% | TK-10 renal 51.3% | A498 renal 74.7% | MOLT-4 leukemia 108%
active: UO-31 renal -3.93% | ACHN renal -15.9% | CAKI-1 renal -14.4%

COc1cc2ccccc2cc1C(=O)NC(=S)Nc1ccc(-c2nc3ccccc3[nH]2)cc1
inactive: SK-MEL-2 melanoma 105% | EKVX NSCLC 89.9% | SN12C renal 83.4% | UO-31 renal 89.8% | TK-10 renal 83.4% | ACHN renal 99.2% | CAKI-1 renal 90.7% | CCRF-CEM leukemia 79.2%

Cn1ccc(Cc2cnc(N)s2)n1
inactive: SK-MEL-2 melanoma 97.4% | EKVX NSCLC 106% | SN12C renal 104% | UO-31 renal 86.2% | TK-10 renal 88.7% | ACHN renal 99.8% | CAKI-1 renal 93.6% | A498 renal 94.2% | MOLT-4 leukemia 93.3%

CCCN1CCN(c2ccc3nc(-c4ccc5nc(-c6ccc(OCC)c(OCC)c6)[nH]c5c4)[nH]c3c2)CC1
inactive: UO-31 renal 47.2%
active: SK-MEL-2 melanoma -73.9% | EKVX NSCLC -3.15% | SN12C renal -37.5% | TK-10 renal -0.902% | ACHN renal -28.9% | CAKI-1 renal -18.9% | CCRF-CEM leukemia 5.88% | MOLT-4 leukemia 3.28%

Cl.Fc1c[c-]c(-c2ccccn2)c(F)c1.[Pt].c1ccc(P(c2ccccc2)C([PH+](c2ccccc2)c2ccccc2)[PH+](c2ccccc2)c2ccccc2)cc1
inactive: EKVX NSCLC 20.8% | SN12C renal 11.2% | TK-10 renal 24.3% | ACHN renal 17.5% | CCRF-CEM leukemia 17.3% | MOLT-4 leukemia 13.2%
active: SK-MEL-2 melanoma 7.06% | UO-31 renal -5.69% | CAKI-1 renal -1.81%

Cc1[nH]c(-c2nc3ccccc3[nH]2)c(C)c1C(=O)N1CCc2sccc2C1
inactive: SK-MEL-2 melanoma 107% | EKVX NSCLC 91.9% | SN12C renal 89.2% | UO-31 renal 77.9% | TK-10 renal 106% | ACHN renal 99.5% | CAKI-1 renal 85.1% | CCRF-CEM leukemia 88.7% | MOLT-4 leukemia 93.3%

CCCCCCNC(=O)c1cc(NCc2cc(O)ccc2O)ccc1O
inactive: SK-MEL-2 melanoma 95.5% | EKVX NSCLC 66.6% | SN12C renal 56.3% | UO-31 renal 34.4% | TK-10 renal 68.6% | ACHN renal 57.1% | CAKI-1 renal 56.3% | A498 renal 99% | MOLT-4 leukemia 12.5%

COC1(CC[C@@H](C)COC2OC(CO)C(O)C(O)C2O)O[C@H]2C[C@H]3[C@@H]4CC=C5C[C@@H](OC6OC(CO)C(OC7OC(C)C(O)C(O)C7O)C(O)C6OC6OC(C)C(O)C(O)C6O)CC[C@]5(C)[C@H]4CC[C@]3(C)[C@H]2[C@@H]1C (stereo partly specified)
active: SK-MEL-2 melanoma -71% | EKVX NSCLC 4.85% | SN12C renal -64.7% | UO-31 renal -65.4% | TK-10 renal -60.4% | ACHN renal -87.4% | CAKI-1 renal -76.5% | CCRF-CEM leukemia -95.2%

O=C1CCC(N2C(=O)c3cccc(NCCCC4CCN(CCNC(=O)c5cc6c(o5)C(=O)c5ccccc5C6=O)CC4)c3C2=O)C(=O)N1 (stereo unspecified)
inactive: CCRF-CEM leukemia 21%
active: SK-MEL-2 melanoma -46.4% | EKVX NSCLC -61.8% | SN12C renal -95.4% | UO-31 renal -72.9% | TK-10 renal -70.6% | ACHN renal -92.4% | CAKI-1 renal -26.4%

CN(C)S(=O)(=O)n1cnc([C@@H]2[C@@H]3C(=O)OC[C@@H]3C[C@]23N=CN(Cc2ccccc2)C3=O)c1
inactive: SK-MEL-2 melanoma 176% | EKVX NSCLC 111% | SN12C renal 104% | UO-31 renal 92.1% | TK-10 renal 112% | ACHN renal 102% | CAKI-1 renal 97.3% | A498 renal 99.5% | MOLT-4 leukemia 20.7%

CCCc1cc(=O)oc2c3c(c4c(c12)OC(C)(C)C=C4)O[C@@H](C)[C@H](C)C3=O
inactive: SK-MEL-2 melanoma 97.1% | EKVX NSCLC 63% | SN12C renal 82.7% | UO-31 renal 71.9% | TK-10 renal 83.2% | ACHN renal 84.2% | CAKI-1 renal 72.8% | CCRF-CEM leukemia 70.3%

CC[C@]1(O)C[C@H]2CN(CCc3c([nH]c4ccccc34)[C@@](C(=O)OC)(c3cc4c(cc3OC)N(C=O)[C@H]3[C@@](O)(C(=O)OC)[C@H](OC(C)=O)[C@]5(CC)C=CCN6CC[C@]43[C@@H]65)C2)C1
active: CCRF-CEM leukemia 5.75% | MOLT-4 leukemia 5.04%
inactive: SK-MEL-2 melanoma 58% | EKVX NSCLC 27.1% | SN12C renal 39.9% | UO-31 renal 28.6% | TK-10 renal 60.8% | ACHN renal 36.3% | CAKI-1 renal 26.5%

CC(=O)c1cc2c(o1)C(=O)c1ccccc1C2=O
active: SK-MEL-2 melanoma -69.4% | EKVX NSCLC -81% | SN12C renal -81.2% | UO-31 renal -98.1% | TK-10 renal -96.4% | ACHN renal -98.3% | CAKI-1 renal -98.4% | CCRF-CEM leukemia -74.8% | MOLT-4 leukemia -43%

— PubChem BioAssay (NCI)
